Laboratory results taken from publication PMC11006913.

Assays:
Test in all cases: PBM; 200 nM protein, PBS
Details in all cases: dsDNA, one strand shown
[1] = target: CRX (Homo sapiens, UniProt O43186 26-111)
[2] = target: CRX (Homo sapiens, UniProt O43186 26-111, E42D)
[3] = target: CRX (Homo sapiens, UniProt O43186 26-111, R41L)
Chain of CRX (Homo sapiens, UniProt O43186 26-111, R41L) (O43186 26-111 R41L): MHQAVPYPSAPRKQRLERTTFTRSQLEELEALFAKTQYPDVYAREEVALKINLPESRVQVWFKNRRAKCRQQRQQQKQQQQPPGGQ

Chain of CRX (Homo sapiens, UniProt O43186 26-111) (O43186 26-111): as the sequence (O43186 26-111 R41L) above, with L16R counted along it
Chain of CRX (Homo sapiens, UniProt O43186 26-111, E42D) (O43186 26-111 E42D): as the sequence (O43186 26-111 R41L) above, with L16R, E17D counted along it

Row | Sequence | binding signal [1] | binding signal [2] | binding signal [3]
1 | CGAACCTC | 8.5 upbm affinity estimate (log intensity, higher = more binding, comparable within an allelic series) | 8.36 upbm affinity estimate (log intensity, higher = more binding, comparable within an allelic series) | 8.33 upbm affinity estimate (log intensity, higher = more binding, comparable within an allelic series)
2 | AAATCCAA | 11.2 upbm affinity estimate (log intensity, higher = more binding, comparable within an allelic series) | 11 upbm affinity estimate (log intensity, higher = more binding, comparable within an allelic series) | 11 upbm affinity estimate (log intensity, higher = more binding, comparable within an allelic series)
3 | CATGACAG | 8.34 upbm affinity estimate (log intensity, higher = more binding, comparable within an allelic series) | 8.16 upbm affinity estimate (log intensity, higher = more binding, comparable within an allelic series) | 8.25 upbm affinity estimate (log intensity, higher = more binding, comparable within an allelic series)
4 | CCACCGAG | 8.14 upbm affinity estimate (log intensity, higher = more binding, comparable within an allelic series) | 8.21 upbm affinity estimate (log intensity, higher = more binding, comparable within an allelic series) | 8.2 upbm affinity estimate (log intensity, higher = more binding, comparable within an allelic series)
5 | ATTTAAGA | 11.1 upbm affinity estimate (log intensity, higher = more binding, comparable within an allelic series) | 10.8 upbm affinity estimate (log intensity, higher = more binding, comparable within an allelic series) | 10.4 upbm affinity estimate (log intensity, higher = more binding, comparable within an allelic series)
6 | CCGGTCGA | 8.51 upbm affinity estimate (log intensity, higher = more binding, comparable within an allelic series) | 8.46 upbm affinity estimate (log intensity, higher = more binding, comparable within an allelic series) | 8.45 upbm affinity estimate (log intensity, higher = more binding, comparable within an allelic series)
7 | GATTATCC | 12.9 upbm affinity estimate (log intensity, higher = more binding, comparable within an allelic series) | 12.9 upbm affinity estimate (log intensity, higher = more binding, comparable within an allelic series) | 12.8 upbm affinity estimate (log intensity, higher = more binding, comparable within an allelic series)
8 | GACGCTAC | 8.4 upbm affinity estimate (log intensity, higher = more binding, comparable within an allelic series) | 8.38 upbm affinity estimate (log intensity, higher = more binding, comparable within an allelic series) | 8.27 upbm affinity estimate (log intensity, higher = more binding, comparable within an allelic series)
9 | GCGTGCAC | 8.43 upbm affinity estimate (log intensity, higher = more binding, comparable within an allelic series) | 8.37 upbm affinity estimate (log intensity, higher = more binding, comparable within an allelic series) | 8.37 upbm affinity estimate (log intensity, higher = more binding, comparable within an allelic series)
10 | CCGAACCG | 8.21 upbm affinity estimate (log intensity, higher = more binding, comparable within an allelic series) | 8.3 upbm affinity estimate (log intensity, higher = more binding, comparable within an allelic series) | 8.28 upbm affinity estimate (log intensity, higher = more binding, comparable within an allelic series)
11 | CTCTCTCC | 8.11 upbm affinity estimate (log intensity, higher = more binding, comparable within an allelic series) | 8.15 upbm affinity estimate (log intensity, higher = more binding, comparable within an allelic series) | 8.3 upbm affinity estimate (log intensity, higher = more binding, comparable within an allelic series)
12 | AGATTATG | 12.7 upbm affinity estimate (log intensity, higher = more binding, comparable within an allelic series) | 12.6 upbm affinity estimate (log intensity, higher = more binding, comparable within an allelic series) | 12.6 upbm affinity estimate (log intensity, higher = more binding, comparable within an allelic series)
13 | ACGTCTCG | 8 upbm affinity estimate (log intensity, higher = more binding, comparable within an allelic series) | 8.27 upbm affinity estimate (log intensity, higher = more binding, comparable within an allelic series) | 8.17 upbm affinity estimate (log intensity, higher = more binding, comparable within an allelic series)
14 | CCGGATAA | 11.5 upbm affinity estimate (log intensity, higher = more binding, comparable within an allelic series) | 11.3 upbm affinity estimate (log intensity, higher = more binding, comparable within an allelic series) | 10.9 upbm affinity estimate (log intensity, higher = more binding, comparable within an allelic series)
15 | ACTAATCT | 13.1 upbm affinity estimate (log intensity, higher = more binding, comparable within an allelic series) | 13.1 upbm affinity estimate (log intensity, higher = more binding, comparable within an allelic series) | 12.7 upbm affinity estimate (log intensity, higher = more binding, comparable within an allelic series)
16 | AATCTCCC | 10.7 upbm affinity estimate (log intensity, higher = more binding, comparable within an allelic series) | 10.4 upbm affinity estimate (log intensity, higher = more binding, comparable within an allelic series) | 10.6 upbm affinity estimate (log intensity, higher = more binding, comparable within an allelic series)
17 | ACCGCACC | 8.25 upbm affinity estimate (log intensity, higher = more binding, comparable within an allelic series) | 8.39 upbm affinity estimate (log intensity, higher = more binding, comparable within an allelic series) | 8.35 upbm affinity estimate (log intensity, higher = more binding, comparable within an allelic series)
18 | CCAGTGCA | 8.15 upbm affinity estimate (log intensity, higher = more binding, comparable within an allelic series) | 8.21 upbm affinity estimate (log intensity, higher = more binding, comparable within an allelic series) | 8.38 upbm affinity estimate (log intensity, higher = more binding, comparable within an allelic series)

Row | Sequence | binding signal [1] | binding signal [2] | binding signal [3]
19 | CCGATCAG | 9.74 upbm affinity estimate (log intensity, higher = more binding, comparable within an allelic series) | 9.63 upbm affinity estimate (log intensity, higher = more binding, comparable within an allelic series) | 9.48 upbm affinity estimate (log intensity, higher = more binding, comparable within an allelic series)
20 | CGGGTCAC | 7.89 upbm affinity estimate (log intensity, higher = more binding, comparable within an allelic series) | 8.08 upbm affinity estimate (log intensity, higher = more binding, comparable within an allelic series) | 8.09 upbm affinity estimate (log intensity, higher = more binding, comparable within an allelic series)
21 | CGCGGCAG | 8.09 upbm affinity estimate (log intensity, higher = more binding, comparable within an allelic series) | 8.17 upbm affinity estimate (log intensity, higher = more binding, comparable within an allelic series) | 8.17 upbm affinity estimate (log intensity, higher = more binding, comparable within an allelic series)
22 | CACTAATC | 12.8 upbm affinity estimate (log intensity, higher = more binding, comparable within an allelic series) | 12.6 upbm affinity estimate (log intensity, higher = more binding, comparable within an allelic series) | 12 upbm affinity estimate (log intensity, higher = more binding, comparable within an allelic series)
23 | ACAGGCAC | 8.14 upbm affinity estimate (log intensity, higher = more binding, comparable within an allelic series) | 8.14 upbm affinity estimate (log intensity, higher = more binding, comparable within an allelic series) | 8.23 upbm affinity estimate (log intensity, higher = more binding, comparable within an allelic series)
24 | GAATAAAC | 10 upbm affinity estimate (log intensity, higher = more binding, comparable within an allelic series) | 9.83 upbm affinity estimate (log intensity, higher = more binding, comparable within an allelic series) | 9.51 upbm affinity estimate (log intensity, higher = more binding, comparable within an allelic series)
25 | GGGCGCAC | 7.78 upbm affinity estimate (log intensity, higher = more binding, comparable within an allelic series) | 7.93 upbm affinity estimate (log intensity, higher = more binding, comparable within an allelic series) | 7.95 upbm affinity estimate (log intensity, higher = more binding, comparable within an allelic series)
26 | GGGTGGCA | 8.24 upbm affinity estimate (log intensity, higher = more binding, comparable within an allelic series) | 8.24 upbm affinity estimate (log intensity, higher = more binding, comparable within an allelic series) | 8.32 upbm affinity estimate (log intensity, higher = more binding, comparable within an allelic series)
27 | AAGTAATA | 10.4 upbm affinity estimate (log intensity, higher = more binding, comparable within an allelic series) | 10.3 upbm affinity estimate (log intensity, higher = more binding, comparable within an allelic series) | 10.1 upbm affinity estimate (log intensity, higher = more binding, comparable within an allelic series)
28 | AATCACTA | 10.3 upbm affinity estimate (log intensity, higher = more binding, comparable within an allelic series) | 10.2 upbm affinity estimate (log intensity, higher = more binding, comparable within an allelic series) | 9.96 upbm affinity estimate (log intensity, higher = more binding, comparable within an allelic series)
29 | GGTCGAAC | 8.09 upbm affinity estimate (log intensity, higher = more binding, comparable within an allelic series) | 8.11 upbm affinity estimate (log intensity, higher = more binding, comparable within an allelic series) | 8.1 upbm affinity estimate (log intensity, higher = more binding, comparable within an allelic series)
30 | GGGAGACA | 8.13 upbm affinity estimate (log intensity, higher = more binding, comparable within an allelic series) | 8.2 upbm affinity estimate (log intensity, higher = more binding, comparable within an allelic series) | 8.26 upbm affinity estimate (log intensity, higher = more binding, comparable within an allelic series)
31 | CCTCGCCC | 8.43 upbm affinity estimate (log intensity, higher = more binding, comparable within an allelic series) | 8.52 upbm affinity estimate (log intensity, higher = more binding, comparable within an allelic series) | 8.44 upbm affinity estimate (log intensity, higher = more binding, comparable within an allelic series)
32 | CGACGGAC | 8.32 upbm affinity estimate (log intensity, higher = more binding, comparable within an allelic series) | 8.15 upbm affinity estimate (log intensity, higher = more binding, comparable within an allelic series) | 8.24 upbm affinity estimate (log intensity, higher = more binding, comparable within an allelic series)
33 | ATAAAACC | 10.7 upbm affinity estimate (log intensity, higher = more binding, comparable within an allelic series) | 10.4 upbm affinity estimate (log intensity, higher = more binding, comparable within an allelic series) | 10.2 upbm affinity estimate (log intensity, higher = more binding, comparable within an allelic series)
34 | GCGTGACC | 8.46 upbm affinity estimate (log intensity, higher = more binding, comparable within an allelic series) | 8.49 upbm affinity estimate (log intensity, higher = more binding, comparable within an allelic series) | 8.39 upbm affinity estimate (log intensity, higher = more binding, comparable within an allelic series)
35 | GACCGAAC | 7.97 upbm affinity estimate (log intensity, higher = more binding, comparable within an allelic series) | 8.09 upbm affinity estimate (log intensity, higher = more binding, comparable within an allelic series) | 8.18 upbm affinity estimate (log intensity, higher = more binding, comparable within an allelic series)
